We go through six molecules from PubChem BioAssay.

Assay [1] deals with Plasmodium falciparum Sir2 (PF13_0152, Sir2A). Nature of the assay: Plasmodium falciparum Sir2A binding compounds – biochemical, small-molecule microarray, 635 nm fluorescence, primary screen (AID 1098).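 Further: score merges spot fluorescence intensity with its signal-to-noise ratio.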 The following applies: fluorescence 635 nm, higher = more signal.
The nature of assay [2]: probe aDKK1 binding to arrayed compounds – biochemical, biotinylated probe, 635/667 nm fluorescence, primary screen (AID 1099).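 Further: score merges 667nm spot fluorescence with signal to noise across triplicate slides.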 The following applies: small-molecule microarray, higher = more signal.
The nature of assay [3]: probe aCHRDL2 binding to arrayed compounds – biochemical, biotinylated probe, 635/667 nm fluorescence, primary screen (AID 1100). The following applies: small-molecule microarray, higher = more signal.
The nature of assay [4]: change in splice reporter luminescence, either direction, cell-based, HEK293, spliceosome inhibition project, primary screen (AID 1101).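 Further: HEK293 cells carrying a splicing-competent luciferase reporter gene; test concentration not given here.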 The following applies: HEK293 splicing luciferase reporter, 24 h, higher = more signal, called active from +8 up or from −8 down. (In general: Reporter assays use an easily measured gene product as a stand-in for the process of interest.)
The target of assay [5] is Fibroblast growth factor 10 (Homo sapiens) (UniProt O15520). Nature of the assay: compounds binding fibroblast growth factor 10 – biochemical, small-molecule microarray, 635 nm fluorescence, primary screen (AID 1102). The following applies: FGF10 binding, fluorescence 635 nm, higher = more signal.
Fibroblast growth factor 10 (Homo sapiens), sequence (O15520 whole entry, looked up): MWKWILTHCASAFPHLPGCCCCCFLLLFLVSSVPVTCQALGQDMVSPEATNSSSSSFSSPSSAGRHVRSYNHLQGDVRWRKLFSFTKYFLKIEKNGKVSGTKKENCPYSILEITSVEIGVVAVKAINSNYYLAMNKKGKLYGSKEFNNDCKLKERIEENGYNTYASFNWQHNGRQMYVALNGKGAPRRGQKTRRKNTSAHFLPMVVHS
Assay [6] relates to glycogen synthase kinase-3 (GSK3A per assay name; protocol says GSK3B). Nature of the assay: compounds binding glycogen synthase kinase-3 – biochemical, small-molecule microarray, 635 nm fluorescence, GSK3A, primary screen (AID 1103). Further: the record names both GSK3A and GSK3B. The following applies: fluorescence 635 nm, higher = more signal.
The target in assay [7] is Epidermal growth factor receptor (Homo sapiens) (UniProt P00533). Nature of the assay: compounds binding epidermal growth factor receptor – biochemical, small-molecule microarray, 635 nm fluorescence, primary screen (AID 1104).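 Further: score merges 667 nm emission intensity with spot signal to noise over triplicate slides.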 The following applies: EGFR binding, higher = more signal.
Epidermal growth factor receptor (Homo sapiens), sequence (P00533 whole entry, looked up): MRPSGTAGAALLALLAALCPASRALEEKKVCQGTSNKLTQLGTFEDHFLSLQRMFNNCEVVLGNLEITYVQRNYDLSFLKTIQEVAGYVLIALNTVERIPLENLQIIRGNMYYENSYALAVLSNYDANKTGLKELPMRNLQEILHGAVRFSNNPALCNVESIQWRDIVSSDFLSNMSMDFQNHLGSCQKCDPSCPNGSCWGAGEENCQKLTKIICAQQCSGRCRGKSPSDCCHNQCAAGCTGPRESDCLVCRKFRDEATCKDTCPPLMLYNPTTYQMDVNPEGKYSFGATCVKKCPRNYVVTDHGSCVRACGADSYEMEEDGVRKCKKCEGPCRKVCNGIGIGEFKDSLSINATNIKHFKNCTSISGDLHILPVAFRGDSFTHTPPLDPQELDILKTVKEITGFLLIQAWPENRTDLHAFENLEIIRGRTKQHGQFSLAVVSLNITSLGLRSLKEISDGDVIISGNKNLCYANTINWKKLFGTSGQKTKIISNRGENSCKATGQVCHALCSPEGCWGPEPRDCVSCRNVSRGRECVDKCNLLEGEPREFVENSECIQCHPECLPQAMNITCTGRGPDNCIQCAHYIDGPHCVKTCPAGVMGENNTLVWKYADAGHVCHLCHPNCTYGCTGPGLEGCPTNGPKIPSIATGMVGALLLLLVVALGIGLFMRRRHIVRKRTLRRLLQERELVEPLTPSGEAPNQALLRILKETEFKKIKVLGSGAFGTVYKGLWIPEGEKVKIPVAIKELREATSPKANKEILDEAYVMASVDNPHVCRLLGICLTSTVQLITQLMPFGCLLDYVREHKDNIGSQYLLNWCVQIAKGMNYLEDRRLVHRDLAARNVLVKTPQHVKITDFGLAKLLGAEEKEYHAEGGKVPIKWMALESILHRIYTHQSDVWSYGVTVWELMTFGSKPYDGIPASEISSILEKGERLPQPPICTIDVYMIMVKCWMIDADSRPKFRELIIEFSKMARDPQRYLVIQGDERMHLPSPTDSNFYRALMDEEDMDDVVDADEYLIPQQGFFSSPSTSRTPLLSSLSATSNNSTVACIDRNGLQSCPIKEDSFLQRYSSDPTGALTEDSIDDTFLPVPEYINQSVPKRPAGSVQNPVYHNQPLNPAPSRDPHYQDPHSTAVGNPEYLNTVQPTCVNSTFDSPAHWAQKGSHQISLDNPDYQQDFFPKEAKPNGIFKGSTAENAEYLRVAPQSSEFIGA
Assay [8] has as its target Follistatin-related protein 3 (Homo sapiens) (UniProt O95633). Nature of the assay: compounds binding follistatin-related protein 3 – biochemical, small-molecule microarray, 635 nm fluorescence, primary screen (AID 1105).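 Further: score merges emission near 667 nm and signal to noise per printed spot across three slides.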 The following applies: FSTL3 binding, higher = more signal.
Assay [9] has as its target Dickkopf-related protein 1 (Homo sapiens) (UniProt O94907). Nature of the assay: small molecules binding DKK1 protein – biochemical, small-molecule microarray, 635 nm fluorescence scan, primary screen (AID 1106).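 Further: score merges emission near 667 nm with signal to noise over three replicate slides.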 The following applies: higher = more signal.
Assay [10] deals with Inhibin beta A chain (activin A). Nature of the assay: small molecules binding activin A – biochemical, small-molecule microarray, 635 nm fluorescence scan, primary screen (AID 1107).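 Further: mouse activin A protein probed at 4.33 µg/mL on printed slides; score merges bound-protein fluorescence near 667 nm with spot signal-to-noise.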 The following applies: INHBA, higher = more signal.
Assay [11] has as its system Human papillomavirus type 1a protein E7 (residues 44-93). Briefly: small molecules binding HPV E7 44-93 – biochemical, small-molecule microarray, residues 44-93, 635 nm fluorescence, primary screen (AID 1108).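 Further: E7 fragment applied at 1 µg/mL in TBST for 1 h at 4 C; score combines spot fluorescence with its signal to noise ratio.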 The following applies: fluorescence 635 nm, higher = more signal.
The nature of assay [12]: hepatitis C replication reporter changes, two-sided – Huh7 cells, luciferase reporter, HCV replication inhibitor project, primary screen (AID 1109).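 Further: huh7 hepatoma cells harbouring a luciferase neomycin HCV replicon reporter; luciferase luminescence as measure of HCV replicon replication; test concentration not given here.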 The following applies: Huh7 HCV replicon luciferase reporter, 48 h; higher = more signal.
In assay [13] the target is Left-right determination factor 2 (Homo sapiens) (UniProt O00292). Briefly: small molecules binding LEFTY2 protein – biochemical, small-molecule microarray, 635 nm fluorescence scan, primary screen (AID 1110). The following applies: higher = more signal.
Left-right determination factor 2 (Homo sapiens), sequence (O00292 whole entry, looked up): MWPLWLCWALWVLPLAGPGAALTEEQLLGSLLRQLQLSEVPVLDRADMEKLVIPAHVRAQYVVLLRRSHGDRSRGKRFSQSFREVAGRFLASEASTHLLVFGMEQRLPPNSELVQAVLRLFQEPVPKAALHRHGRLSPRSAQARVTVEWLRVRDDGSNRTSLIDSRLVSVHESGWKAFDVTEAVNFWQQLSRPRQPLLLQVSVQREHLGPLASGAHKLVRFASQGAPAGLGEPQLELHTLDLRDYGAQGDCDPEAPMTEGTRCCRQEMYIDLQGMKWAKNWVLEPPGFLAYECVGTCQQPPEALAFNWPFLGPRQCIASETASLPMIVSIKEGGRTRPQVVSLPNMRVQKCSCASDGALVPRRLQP
Assay [14] concerns the target Calmodulin-1 (Homo sapiens) (UniProt P0DP23). Briefly: small molecules binding calmodulin-1 with EGTA – biochemical, small-molecule microarray, Cy5-labelled CALM1, profiling panel (AID 1111).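 Further: labelled calmodulin applied in Tris saline Tween buffer holding calcium plus EGTA and DTT.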 The following applies: Cy5-CALM1 binding fluorescence, higher = more signal.
For assay [15] the target is unchanged. Briefly: small molecules binding Ca-loaded calmodulin-1 – biochemical, small-molecule microarray, Cy5-labelled CALM1, plus calcium, artefact control for SMM control-protein annotation, profiling panel (AID 1112).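 Further: score merges spot fluorescence with signal to noise from triplicate slides.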 The following applies: Cy5-CALM1 binding fluorescence, higher = more signal.
The nature of assay [16]: probe aWnt5a binding to arrayed compounds – biochemical, biotinylated probe, 635/667 nm fluorescence, primary screen (AID 1113).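 Further: score merges 667 nm fluorescence intensity with signal-to-noise per printed feature.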 The following applies: small-molecule microarray, higher = more signal.
Assay [17] can be described thus: probe aShh binding to arrayed compounds – biochemical, biotinylated probe, 635/667 nm fluorescence, primary screen (AID 1114).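 Further: probe is biotin-labelled aShh protein from a stem cell growth factor screen; measures binding of labelled protein to compounds printed on the slide; score merges feature fluorescence at 667 nm with signal-to-noise.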 The following applies: small-molecule microarray, higher = more signal.
A short description of assay [18]: probe aNog binding to arrayed compounds – biochemical, biotinylated probe, 635/667 nm fluorescence, primary screen (AID 1115).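 Further: probe is biotinylated aNog protein used at 0.15 µg/mL for 1 h at 4 C; z-score combines 667 nm fluorescence of each spot with its signal to noise.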 The following applies: small-molecule microarray, higher = more signal.
Assay [19] has as its target Torsin-1A-interacting protein 1 (Homo sapiens) (UniProt Q5JTV8). Briefly: compound microarray binding of lysate hLAP1 – cell lysate, small-molecule microarray, COS7 lysate, 635/667 nm fluorescence, primary screen (AID 1116). The following applies: 635 nm fluorescence, higher = more signal.
Assay [20] concerns the target Alpha-bungarotoxin (Bungarus multicinctus) (UniProt P60615). Nature of the assay: compounds binding labelled alpha-BTX control protein – biochemical, small-molecule microarray, Alexa647 label, 635/667 nm fluorescence, artefact control for SMM control protein annotation, profiling panel (AID 1117). The following applies: alpha-BTX-A647 binding fluorescence, higher = more signal.

Calls of active or inactive are those of the source.

Torsin-1A-interacting protein 1 (Homo sapiens), sequence (Q5JTV8 whole entry, looked up): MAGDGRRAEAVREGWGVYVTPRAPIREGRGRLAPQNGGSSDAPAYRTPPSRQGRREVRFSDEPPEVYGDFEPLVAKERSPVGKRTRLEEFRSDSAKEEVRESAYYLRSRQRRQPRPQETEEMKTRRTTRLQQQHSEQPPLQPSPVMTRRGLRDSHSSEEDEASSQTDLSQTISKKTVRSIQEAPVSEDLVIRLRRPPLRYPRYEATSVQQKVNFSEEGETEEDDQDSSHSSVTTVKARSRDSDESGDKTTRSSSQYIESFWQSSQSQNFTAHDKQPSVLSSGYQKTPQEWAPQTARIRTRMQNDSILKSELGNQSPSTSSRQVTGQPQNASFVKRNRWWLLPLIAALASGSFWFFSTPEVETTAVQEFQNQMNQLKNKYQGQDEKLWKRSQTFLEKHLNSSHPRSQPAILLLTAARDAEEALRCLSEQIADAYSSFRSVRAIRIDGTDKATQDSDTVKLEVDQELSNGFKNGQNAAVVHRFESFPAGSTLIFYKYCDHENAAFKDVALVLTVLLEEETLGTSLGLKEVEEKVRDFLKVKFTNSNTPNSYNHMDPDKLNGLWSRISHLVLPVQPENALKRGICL
Follistatin-related protein 3 (Homo sapiens), sequence (O95633 whole entry, looked up): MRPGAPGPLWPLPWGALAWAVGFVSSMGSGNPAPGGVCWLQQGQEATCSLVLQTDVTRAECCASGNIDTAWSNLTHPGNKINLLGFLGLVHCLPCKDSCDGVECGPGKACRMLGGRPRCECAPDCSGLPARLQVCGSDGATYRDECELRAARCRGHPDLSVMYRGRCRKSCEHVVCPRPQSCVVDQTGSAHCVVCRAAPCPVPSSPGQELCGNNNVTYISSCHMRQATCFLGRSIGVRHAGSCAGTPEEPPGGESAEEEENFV
Alpha-bungarotoxin (Bungarus multicinctus), sequence (P60615 whole entry, looked up): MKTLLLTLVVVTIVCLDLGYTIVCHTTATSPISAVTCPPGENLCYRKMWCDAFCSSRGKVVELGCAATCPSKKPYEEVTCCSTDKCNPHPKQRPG
Dickkopf-related protein 1 (Homo sapiens), sequence (O94907 whole entry, looked up): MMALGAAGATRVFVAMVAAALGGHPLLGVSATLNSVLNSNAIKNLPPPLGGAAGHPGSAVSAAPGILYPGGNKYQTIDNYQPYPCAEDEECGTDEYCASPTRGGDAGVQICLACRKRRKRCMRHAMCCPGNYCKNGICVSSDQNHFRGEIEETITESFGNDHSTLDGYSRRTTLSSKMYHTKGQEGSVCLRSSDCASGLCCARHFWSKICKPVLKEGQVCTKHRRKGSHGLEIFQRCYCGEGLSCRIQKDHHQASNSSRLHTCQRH

Regarding `COc1cc(Cc2cc3c(c(CCc4ccccc4)n2)[Si](C(C)C)(C(C)C)OC3)cc(OC)c1OC`, the composite z-score is -0.132 in assay [1]; -0.106 in assay [2]; -0.471 in [3]; 0.367 in assay [5]; -0.034 in [6]; 0.0831 in [7]. The composite z-score in assay [8] was 0.499; in [9], 0.164; in assay [10], 0.679; in assay [11], -0.0207; in assay [13], 0.131; in assay [14] it was -0.358. The composite z-score in [15] is -0.182; in assay [16], -0.156; in assay [17], 0.0796; in assay [18], -0.158; in [19], -0.214; in [20], -0.044. For the same molecule, the z-score is -0.212 (inactive) in assay [4] and -2.14 in assay [12].

As to `CN1C(=O)C2C=CC(C(O)c3ccc(N(C)C)cc3)N(Nc3ccc([N+](=O)[O-])cc3[N+](=O)[O-])C2C1=O` (stereo not given), the composite z-score was 1.27 in assay [1]; 1.17 in assay [2]; 0.33 in [3]; 0.887 in [5]; 1.2 in assay [6]; 0.737 in assay [7]. The composite z-score turned out to be 1.2 in assay [8]; 0.137 in assay [9]; 1.49 in assay [10]; 0.501 in assay [11]; 0.371 in assay [13]; 0.49 in [14]. The composite z-score in [15] was 0.697; in assay [16] it was 0.055; in [17] it was 0.446; in assay [18], 1.7; in [19] it was 1; in assay [20], 0.988. Besides, the z-score in [4] is 1.16 (inactive); in [12], -0.353.

On to `CC(=O)NCCCC[C@@H]1NC(=O)[C@H]2C[C@@H](C(=O)NCCCCCCN(C)C)[C@@H](c3ccc(O)cc3)N2C1=O`, for which the composite z-score in [1] is 1.04; in [2] it was -0.124; in assay [3], 0.0091; in assay [5], 0.815; in assay [6], 1.35; in [7] it was 0.851. The composite z-score is 1.55 in assay [8]; 1.14 in assay [9]; 0.775 in assay [10]; 0.19 in assay [11]; 0.851 in assay [13]; -0.382 in [14]. In addition, the composite z-score in assay [15] was -1.53; in assay [16] it was -0.154; in [17] it was 0.23; in assay [18], 0.512; in assay [19] it was 1.85; in assay [20], 2.01. Moreover, the z-score in assay [4] was -0.808 (inactive); in assay [12] it was 1.87.

In the case of `COc1cc(CO)cc(I)c1O[C@H]1C=C(C(=O)NCCO)C[C@@H](NCCc2c[nH]c3ccccc23)[C@@H]1O`, the composite z-score worked out at 1 in [1]; 0.27 in assay [2]; 0.375 in assay [3]; 1.06 in assay [5]; 0.433 in assay [6]; 0.666 in [7]. The composite z-score was 1.05 in [8]; 0.4 in assay [9]; 1.22 in assay [10]; -0.552 in assay [11]; 0.688 in [13]; 0.228 in assay [14]. Also, the composite z-score is -0.56 in [15]; -0.0032 in assay [16]; 0.116 in assay [17]; 0.758 in assay [18]; 0.762 in assay [19]; 0.988 in assay [20]. Besides, the figures for the z-score in assay [4] and in assay [12] were -1.01 (inactive) and -2.76, respectively.

With `C=CCC(OC(C)=O)[C@@H]1[C@@H](N(Cc2cccc3ccccc23)C(=O)c2ccc(C)cc2)c2cc(OCCCO)ccc2N1C(=O)c1ccc(-c2ccccc2)cc1` (stereo not given in full), the composite z-score in assay [1] was 0.451; in assay [2], -0.0044; in assay [3] it was 0.322; in assay [5], -0.162; in assay [6], 0.0243; in assay [7] it was 0.0513. The composite z-score is 0.268 in [8]; -0.133 in assay [9]; 1.08 in assay [10]; 0.479 in assay [11]; 0.111 in assay [13]; -0.355 in [14]. For the same molecule, the composite z-score was -0.065 in assay [15]; -0.135 in [16]; -0.273 in [17]; -0.241 in assay [18]; -0.144 in [19]; -0.218 in assay [20]. Moreover, the z-score was -1.15 (inactive) in [4] and -0.852 in assay [12].

As to `CCC(=O)[C@]12O[C@@]3([C@@H]4C(=O)OCC[C@@H]41)N(Cc1ccccc1)C(C)=C(C(=O)OC)[C@@H](c1ccccc1)N3C2=O`, the composite z-score in assay [1] is 0.401; in assay [2], -0.393; in assay [3], -0.314; in [5] it was 0.0848; in [6], -0.588; in assay [7] it was -0.0835. For the same molecule, the composite z-score is -0.782 in assay [8]; -0.0297 in [9]; 1.47 in [10]; -2.88 in [11]; 0.271 in [13]; -0.146 in [14]. Besides, the composite z-score is -0.0047 in assay [15]; -0.16 in assay [16]; -0.0653 in [17]; -0.196 in assay [18]; -0.398 in [19]; -0.621 in [20]. Besides, the z-score in assay [4] is -1.15 (inactive); in assay [12], 0.286.
